Reference: PubChem BioAssay AID1159580 (chemical genetic matrix, 2015)
The whole screen tested about 5,500 compounds, of which about 2,000 (36%) were called active. Inconclusive results (about 18%) are left out. Rule as the data show it: active = normalized growth mostly below about 0.91 (no sharp cut-off); inconclusive = no clear call, values can overlap the other calls; inactive = mostly above about 0.92. The list shows a part of the results.

Experiment: chemical genetic growth profiling, strain panel (AID 1159580);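 also: tested at 20 µM; growth read once vehicle control cultures reached saturation at 30 °C; 1 = growth at the plate median or of vehicle wells; lower values mean less growth of the strain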
Settings: growth OD

Measured: normalized growth

Cn1c([N+](=O)[O-])cnc1COC(N)=O
inactive: S. cerevisiae deletion strains, locus YJR075W, strain HOC1, hits give low values 1.02 | S. cerevisiae deletion strains, locus YKL009W, strain mrt4, hits give low values 1.01 | S. cerevisiae deletion strains, locus YKL068W, hits give low values 0.991 | S. cerevisiae deletion strains, locus YKL085W, strain MDH1 (second series), hits give low values 0.994 | S. cerevisiae deletion strains, locus YKL085W, strain MDH1, hits give low values 0.994 | S. cerevisiae deletion strains, locus YKL160W, strain elf1, hits give low values 1.02 | S. cerevisiae deletion strains, locus YKL190W, strain CNB1, hits give low values 1 | S. cerevisiae deletion strains, locus YKR001C, strain vps1, hits give low values 0.976 | S. cerevisiae deletion strains, locus YKR026C, strain gcn3, hits give low values 0.998 | S. cerevisiae deletion strains, locus YKR091W, strain srl3, hits give low values 0.998 | S. cerevisiae deletion strains, locus YLL001W, strain dnm1, hits give low values 1.03 | S. cerevisiae deletion strains, locus YLL026W, hits give low values 1 | S. cerevisiae deletion strains, locus YLL041C, strain sdh2, hits give low values 0.993 | S. cerevisiae deletion strains, locus YLR027C, strain aat2, hits give low values 1.01 | S. cerevisiae deletion strains, locus YLR039C, strain RIC1, hits give low values 1.02 | S. cerevisiae deletion strains, locus YLR058C, strain SHM2, hits give low values 1.01 | S. cerevisiae deletion strains, locus YLR102C, strain apc9, hits give low values 0.986 | S. cerevisiae deletion strains, locus YLR113W, strain HOG1, hits give low values 1.03 | S. cerevisiae deletion strains, locus YLR221C, strain rsa3, hits give low values 0.978 | S. cerevisiae deletion strains, locus YLR258W, strain gsy2, hits give low values 1.02 | S. cerevisiae deletion strains, locus YLR262C, strain YPT6 (second series), hits give low values 1 | S. cerevisiae deletion strains, locus YLR262C, strain YPT6, hits give low values 1.05 | S. cerevisiae deletion strains, locus YLR268W, strain sec22, hits give low values 0.991 | S. cerevisiae deletion strains, locus YLR320W, strain mms22, hits give low values 0.983 | S. cerevisiae deletion strains, locus YLR330W, strain CHS5, hits give low values 1.01 | S. cerevisiae deletion strains, locus YLR342W, strain FKS1 (second series), hits give low values 0.982 | S. cerevisiae deletion strains, locus YLR342W, strain FKS1, hits give low values 0.998 | S. cerevisiae deletion strains, locus YLR357W, strain rsc2, hits give low values 0.989 | S. cerevisiae deletion strains, locus YLR370C, strain arc18, hits give low values 1.02 | S. cerevisiae deletion strains, locus YLR371W, strain rom2, hits give low values 0.988 | S. cerevisiae deletion strains, locus YLR384C, strain iki3, hits give low values 1 | S. cerevisiae deletion strains, locus YLR418C, strain cdc73, hits give low values 0.962 | S. cerevisiae deletion strains, locus YML016C, strain PPZ1, hits give low values 1 | S. cerevisiae deletion strains, locus YML032C, strain rad52, hits give low values 0.984 | S. cerevisiae deletion strains, locus YML120C, strain ndi1, hits give low values 0.999 | S. cerevisiae deletion strains, locus YML124C, strain tub3, hits give low values 0.99 | S. cerevisiae deletion strains, locus YMR058W, strain fet3, hits give low values 1.01 | S. cerevisiae deletion strains, locus YMR078C, strain ctf18, hits give low values 0.983 | S. cerevisiae deletion strains, locus YMR125W, strain sto1, hits give low values 0.991 | S. cerevisiae deletion strains, locus YMR129W, hits give low values 1.01 | S. cerevisiae deletion strains, locus YMR205C, strain PFK2, hits give low values 0.982 | S. cerevisiae deletion strains, locus YMR223W, strain ubp8, hits give low values 0.994 | S. cerevisiae deletion strains, locus YMR231W, strain pep5, hits give low values 1.01 | S. cerevisiae deletion strains, locus YMR263W, strain SAP30, hits give low values 1.01 | S. cerevisiae deletion strains, locus YMR307W, strain GAS1, hits give low values 0.981 | S. cerevisiae deletion strains, locus YNL067W, strain RPL9B, hits give low values 1.01 | S. cerevisiae deletion strains, locus YNL071W, strain lat1, hits give low values 1 | S. cerevisiae deletion strains, locus YNL153C, strain GIM3, hits give low values 1.01 | S. cerevisiae deletion strains, locus YNL183C, strain NPR1, hits give low values 0.957 | S. cerevisiae deletion strains, locus YNL209W, strain ssb2, hits give low values 1.01 | S. cerevisiae deletion strains, locus YNL233W, strain BNI4, hits give low values 1.01 | S. cerevisiae deletion strains, locus YNL248C, strain rpa49, hits give low values 0.995 | S. cerevisiae deletion strains, locus YNL250W, strain rad50, hits give low values 0.986 | S. cerevisiae deletion strains, locus YNL271C, strain bni1, hits give low values 0.978 | S. cerevisiae deletion strains, locus YNL298W, strain CLA4, hits give low values 0.988 | S. cerevisiae deletion strains, locus YNL307C, strain MCK1, hits give low values 0.984 | S. cerevisiae deletion strains, locus YNL322C, strain KRE1 (second series), hits give low values 1.02 | S. cerevisiae deletion strains, locus YNR049C, strain mso1, hits give low values 1.01 | S. cerevisiae deletion strains, locus YNR052C, strain pop2, hits give low values 0.989 | S. cerevisiae deletion strains, locus YOL006C, strain TOP1, hits give low values 1.05 | S. cerevisiae deletion strains, locus YOL012C, strain htz1 0.743 | S. cerevisiae deletion strains, locus YOL147C, strain pex11, hits give low values 0.981 | S. cerevisiae deletion strains, locus YOR001W, strain rrp6, hits give low values 0.963 | S. cerevisiae deletion strains, locus YOR061W, strain CKA2, hits give low values 1.01 | S. cerevisiae deletion strains, locus YOR069W, strain VPS5, hits give low values 1 | S. cerevisiae deletion strains, locus YOR070C, strain gyp1, hits give low values 0.996 | S. cerevisiae deletion strains, locus YOR080W, strain dia2, hits give low values 1.01 | S. cerevisiae deletion strains, locus YOR083W, strain WHI5, hits give low values 1.03 | S. cerevisiae deletion strains, locus YOR106W, strain vam3, hits give low values 1.03 | S. cerevisiae deletion strains, locus YOR136W, strain idh2, hits give low values 0.978 | S. cerevisiae deletion strains, locus YOR144C, strain elg1, hits give low values 0.972 | S. cerevisiae deletion strains, locus YOR184W, strain ser1, hits give low values 1.01 | S. cerevisiae deletion strains, locus YOR231W, strain MKK1, hits give low values 0.997 | S. cerevisiae deletion strains, locus YOR265W, strain rbl2, hits give low values 1 | S. cerevisiae deletion strains, locus YOR270C, strain vph1, hits give low values 1 | S. cerevisiae deletion strains, locus YOR290C, strain snf2, hits give low values 1.03 | S. cerevisiae deletion strains, locus YOR316C, strain cot1, hits give low values 0.993 | S. cerevisiae deletion strains, locus YPL051W, strain arl3, hits give low values 1.03 | S. cerevisiae deletion strains, locus YPL078C, strain atp4, hits give low values 1.03 | S. cerevisiae deletion strains, locus YPL106C, strain sse1, hits give low values 1.02 | S. cerevisiae deletion strains, locus YPL240C, strain hsp82, hits give low values 1.01 | S. cerevisiae deletion strains, locus YPL241C, strain CIN2, hits give low values 1.01 | S. cerevisiae deletion strains, locus YPL256C, strain CLN2, hits give low values 0.999 | S. cerevisiae deletion strains, locus YPR119W, strain clb2, hits give low values 0.981 | S. cerevisiae deletion strains, locus YPR141C, strain kar3, hits give low values 0.983 | S. cerevisiae deletion strains, locus YPR163C, strain tif3, hits give low values 0.99 | S. cerevisiae deletion strains, locus YPR167C, strain met16, hits give low values 0.992 | S. cerevisiae deletion strains, strain wtn01, hits give low values 0.984 | S. cerevisiae strains, strain wild type, hits give low values 1.01
